Holding throughout (assay): HT-SELEX; high values mean tight binding
What all share (settings): protein: recombinant; vector His6-GST; dsDNA, one strand shown

For one assay, the target named is T1, SALL4 ZFC4 WT (HT-SELEX) (Mus musculus, UniProt Q8BX22 870-940).
T1 sequence: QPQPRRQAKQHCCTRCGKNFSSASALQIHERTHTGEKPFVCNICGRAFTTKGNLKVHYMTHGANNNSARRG
The procedure, abridged:
(§1)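 A 100 µl reaction of 10 mM Tris–HCl pH 7.5, 50 mM NaCl, poly(dI-dC) and DTT held purified recombinant mouse SALL4 zinc finger cluster 4 (residues 870–940, 1 µg) and library DNA (1.5 µg first cycle, 200 ng later) for 10 min at room temperature. Complexes captured on Ni2+ beads were washed, PCR-amplified and reselected for up to 6 cycles, in triplicate, then MiSeq-sequenced and scanned for 6-mers. Binding signal is the read fraction of each canonical k-mer expressed as fold change over the initial random library.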

Assay [1] concerns the target T2, SALL4 ZFC4 R900W (HT-SELEX) (Mus musculus, UniProt Q8BX22 870-940, R900W).
T2 sequence: T1 sequence with R31W
The procedure, abridged: as §1

Assay [2] has as its target T3, SALL4 ZFC4 G921D (HT-SELEX) (Mus musculus, UniProt Q8BX22 870-940, G921D).
T3 sequence: T1 sequence with G52D
The procedure, abridged: as §1

Residue numbers refer to the chain shown, from its start.

Take GGTCAA: the figures for the binding signal (with SALL4 ZFC4 WT (HT-SELEX); in assay [1]; in assay [2]) were 0.661 ± 0.0198 fold-change vs cycle 0, 0.78 ± 0.0273 fold-change vs cycle 0 and 0.867 ± 0.0299 fold-change vs cycle 0, respectively.
As to ACCTTC, the results for the binding signal (with SALL4 ZFC4 WT (HT-SELEX); in assay [1]; in assay [2]) were 0.842 ± 0.0201 fold-change vs cycle 0, 0.982 ± 0.0475 fold-change vs cycle 0 and 1 ± 0.0224 fold-change vs cycle 0, respectively.
On the same counts, the results for ATTCTA are 2.06 ± 0.0756 fold-change vs cycle 0, 2.07 ± 0.113 fold-change vs cycle 0 and 1.81 ± 0.213 fold-change vs cycle 0.
Consider GAATGA, for which the binding signal in the assay with SALL4 ZFC4 WT (HT-SELEX) is 1.42 ± 0.0437 fold-change vs cycle 0; in assay [1], 1.57 ± 0.0566 fold-change vs cycle 0; in assay [2] it was 1.43 ± 0.0639 fold-change vs cycle 0.
On the same counts, the results for AAACGC are 0.392 ± 0.00979 fold-change vs cycle 0, 0.449 ± 0.0166 fold-change vs cycle 0 and 0.58 ± 0.0501 fold-change vs cycle 0.
As for AACTAA, the binding signal is 2.02 ± 0.0351 fold-change vs cycle 0 in the assay with SALL4 ZFC4 WT (HT-SELEX), 2.07 ± 0.133 fold-change vs cycle 0 in assay [1] and 1.82 ± 0.176 fold-change vs cycle 0 in assay [2].
On the same counts, the results for CTCCCA are 0.474 ± 0.0284 fold-change vs cycle 0, 0.569 ± 0.0121 fold-change vs cycle 0 and 0.655 ± 0.0274 fold-change vs cycle 0.
On the same counts, the results for TGAACA are 1.29 ± 0.0296 fold-change vs cycle 0, 1.4 ± 0.0577 fold-change vs cycle 0 and 1.36 ± 0.0684 fold-change vs cycle 0.
For ACTTAT, the results for the binding signal (with SALL4 ZFC4 WT (HT-SELEX); in assay [1]; in assay [2]) were 2.49 ± 0.156 fold-change vs cycle 0, 2.19 ± 0.135 fold-change vs cycle 0 and 1.9 ± 0.197 fold-change vs cycle 0, respectively.
Regarding GACGAA, the binding signal with SALL4 ZFC4 WT (HT-SELEX) is 0.609 ± 0.00641 fold-change vs cycle 0; in assay [1] it was 0.72 ± 0.0219 fold-change vs cycle 0; in assay [2] it was 0.7905 ± 0.00753 fold-change vs cycle 0.
For the sequence ACGTAC, the binding signal with SALL4 ZFC4 WT (HT-SELEX) came to 0.714 ± 0.0363 fold-change vs cycle 0; in assay [1], 0.825 ± 0.0331 fold-change vs cycle 0; in assay [2] it was 0.862 ± 0.022 fold-change vs cycle 0.
On the same counts, the results for GCCAAA are 0.353 ± 0.00667 fold-change vs cycle 0, 0.404 ± 0.0166 fold-change vs cycle 0 and 0.545 ± 0.0739 fold-change vs cycle 0.
On the same counts, the results for CGTCAC are 0.375 ± 0.0256 fold-change vs cycle 0, 0.436 ± 0.013 fold-change vs cycle 0 and 0.545 ± 0.0521 fold-change vs cycle 0.
On the same counts, the results for AACAAC are 1.18 ± 0.0643 fold-change vs cycle 0, 1.26 ± 0.0286 fold-change vs cycle 0 and 1.25 ± 0.0618 fold-change vs cycle 0.
Take CTATAC: the binding signal in the assay with SALL4 ZFC4 WT (HT-SELEX) amounted to 1.32 ± 0.0145 fold-change vs cycle 0; in assay [1], 1.46 ± 0.0569 fold-change vs cycle 0; in assay [2] it was 1.37 ± 0.0569 fold-change vs cycle 0.
In the case of CCGATA, the binding signal with SALL4 ZFC4 WT (HT-SELEX) amounted to 0.671 ± 0.053 fold-change vs cycle 0; in assay [1], 0.717 ± 0.0449 fold-change vs cycle 0; in assay [2] it was 0.816 ± 0.0546 fold-change vs cycle 0.
Consider ACGGAG, for which the binding signal with SALL4 ZFC4 WT (HT-SELEX) came out at 0.414 ± 0.0316 fold-change vs cycle 0; in assay [1] it was 0.522 ± 0.0321 fold-change vs cycle 0; in assay [2], 0.609 ± 0.0699 fold-change vs cycle 0.
On to AGACAG, for which the binding signal with SALL4 ZFC4 WT (HT-SELEX) was 0.803 ± 0.00959 fold-change vs cycle 0; in assay [1] it was 0.914 ± 0.0204 fold-change vs cycle 0; in assay [2], 0.943 ± 0.0351 fold-change vs cycle 0.
On the same counts, the results for ATTAAA are 3.73 ± 0.281 fold-change vs cycle 0, 2.54 ± 0.18 fold-change vs cycle 0 and 2.14 ± 0.26 fold-change vs cycle 0.
Consider CATGTA, for which the binding signal with SALL4 ZFC4 WT (HT-SELEX) came to 1.28 ± 0.0897 fold-change vs cycle 0; in assay [1] it was 1.37 ± 0.0595 fold-change vs cycle 0; in assay [2], 1.35 ± 0.123 fold-change vs cycle 0.
As to GGAGGA, the binding signal is 0.577 ± 0.0578 fold-change vs cycle 0 with SALL4 ZFC4 WT (HT-SELEX), 0.669 ± 0.0435 fold-change vs cycle 0 in assay [1] and 0.733 ± 0.0247 fold-change vs cycle 0 in assay [2].
On the same counts, the results for CACAAC are 0.647 ± 0.0332 fold-change vs cycle 0, 0.72 ± 0.018 fold-change vs cycle 0 and 0.828 ± 0.0337 fold-change vs cycle 0.
ATCCTC: the figures for the binding signal (in the assay with SALL4 ZFC4 WT (HT-SELEX); in assay [1]; in assay [2]) were 0.944 ± 0.0401 fold-change vs cycle 0, 1.06 ± 0.0699 fold-change vs cycle 0 and 1.09 ± 0.0423 fold-change vs cycle 0, respectively.
For CATCAC, the results for the binding signal (in the assay with SALL4 ZFC4 WT (HT-SELEX); in assay [1]; in assay [2]) were 0.892 ± 0.0417 fold-change vs cycle 0, 0.975 ± 0.0159 fold-change vs cycle 0 and 1.032 ± 0.00917 fold-change vs cycle 0, respectively.
AGACCA: the binding signal with SALL4 ZFC4 WT (HT-SELEX) came to 0.701 ± 0.0172 fold-change vs cycle 0; in assay [1] it was 0.823 ± 0.0201 fold-change vs cycle 0; in assay [2] it was 0.91 ± 0.0215 fold-change vs cycle 0.
Turning to GACGTA, the binding signal with SALL4 ZFC4 WT (HT-SELEX) was 0.666 ± 0.0264 fold-change vs cycle 0; in assay [1], 0.752 ± 0.0315 fold-change vs cycle 0; in assay [2], 0.823 ± 0.0398 fold-change vs cycle 0.
On the same counts, the results for CTCTCA are 0.878 ± 0.0209 fold-change vs cycle 0, 0.992 ± 0.023 fold-change vs cycle 0 and 1.04 ± 0.0372 fold-change vs cycle 0.
With AGGAGC, the results for the binding signal (with SALL4 ZFC4 WT (HT-SELEX); in assay [1]; in assay [2]) were 0.374 ± 0.0206 fold-change vs cycle 0, 0.46 ± 0.0185 fold-change vs cycle 0 and 0.595 ± 0.0548 fold-change vs cycle 0, respectively.
On the same counts, the results for AAGAGG are 0.855 ± 0.0331 fold-change vs cycle 0, 1.01 ± 0.0625 fold-change vs cycle 0 and 0.999 ± 0.0313 fold-change vs cycle 0.
On the same counts, the results for CCATAC are 0.84 ± 0.0342 fold-change vs cycle 0, 0.88 ± 0.0149 fold-change vs cycle 0 and 0.931 ± 0.0299 fold-change vs cycle 0.
Consider AATTCT, for which the binding signal with SALL4 ZFC4 WT (HT-SELEX) is 2.05 ± 0.0669 fold-change vs cycle 0; in assay [1], 1.99 ± 0.104 fold-change vs cycle 0; in assay [2], 1.8 ± 0.162 fold-change vs cycle 0.
On the same counts, the results for CGTCAA are 0.564 ± 0.0126 fold-change vs cycle 0, 0.667 ± 0.0148 fold-change vs cycle 0 and 0.765 ± 0.0373 fold-change vs cycle 0.
With CTACCA, the figures for the binding signal (in the assay with SALL4 ZFC4 WT (HT-SELEX); in assay [1]; in assay [2]) were 0.775 ± 0.0319 fold-change vs cycle 0, 0.894 ± 0.00977 fold-change vs cycle 0 and 0.96 ± 0.00989 fold-change vs cycle 0, respectively.
On the same counts, the results for AGTAAA are 1.96 ± 0.143 fold-change vs cycle 0, 2.08 ± 0.144 fold-change vs cycle 0 and 1.78 ± 0.193 fold-change vs cycle 0.
On the same counts, the results for AATCGG are 0.593 ± 0.0172 fold-change vs cycle 0, 0.657 ± 0.021 fold-change vs cycle 0 and 0.763 ± 0.0166 fold-change vs cycle 0.
On the same counts, the results for ACTCGA are 0.761 ± 0.0231 fold-change vs cycle 0, 0.839 ± 0.0214 fold-change vs cycle 0 and 0.905 ± 0.00699 fold-change vs cycle 0.
On to ATCCCA, for which the values for the binding signal (with SALL4 ZFC4 WT (HT-SELEX); in assay [1]; in assay [2]) were 0.89 ± 0.0366 fold-change vs cycle 0, 0.976 ± 0.0258 fold-change vs cycle 0 and 0.979 ± 0.0303 fold-change vs cycle 0, respectively.
On the same counts, the results for AGAAGG are 0.864 ± 0.0399 fold-change vs cycle 0, 1.05 ± 0.055 fold-change vs cycle 0 and 0.997 ± 0.0501 fold-change vs cycle 0.
On the same counts, the results for AATGGA are 1.38 ± 0.0388 fold-change vs cycle 0, 1.47 ± 0.0617 fold-change vs cycle 0 and 1.39 ± 0.0841 fold-change vs cycle 0.
On the same counts, the results for GGTAAC are 0.927 ± 0.0412 fold-change vs cycle 0, 1.08 ± 0.0236 fold-change vs cycle 0 and 1.06 ± 0.0314 fold-change vs cycle 0.
CAAGGG: the binding signal with SALL4 ZFC4 WT (HT-SELEX) stood at 0.487 ± 0.0326 fold-change vs cycle 0; in assay [1] it was 0.5882 ± 0.00585 fold-change vs cycle 0; in assay [2] it was 0.665 ± 0.033 fold-change vs cycle 0.
On the same counts, the results for TCCCAA are 0.743 ± 0.0235 fold-change vs cycle 0, 0.826 ± 0.0256 fold-change vs cycle 0 and 0.872 ± 0.0393 fold-change vs cycle 0.

These data come from article PMC9838217, “Structure of SALL4 zinc finger domain reveals link between AT-rich DNA binding and Okihiro syndrome”.
